Results from the supplement of paper PMC11417369.
In all, about 25,000 sequences were measured (“ln(normalized median fluorescence intensity)”: median about 7.1, highest 2% from about 10 on). The entries come from a sample that favours the highest values as a whole.

What follows are sequences tested on PfSIP2 AP2 domain 1 (GST-tagged) (assay: gcPBM binding intensity (ln(normalized median fluorescence intensity)); higher = stronger DNA binding).
Method in brief: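 Alexa488 anti-GST antibody, scanned at 488 nm, detected GST-tagged P. falciparum DNA-binding domains that had been expressed in E. coli and incubated for 1 h on an Agilent 4 × 180k array. The array carried primer-extended double-stranded 36-bp intergenic genomic probes and negative controls. Binding intensity is the highest Masliner-normalised natural-log median intensity across replicate spots of either orientation of each probe.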

Sequence	gcPBM binding intensity (ln)
ATATATAAATAAATAGTGCATTTTAATATTTAACGT	9.27
AAATTATATTATTGAACACACGTTTGGTAATGTTTT [CACACA_site5469]	6.78
TAAAAACATTTAAATTGTACGGAAATAAAAATTTTT [XGTACX_site8225]	6.94
AAAATTTCTTTTTTTTGTACATATATAATAATATAT [XGTACX_site7107]	6.92
TATGTTTTTACGTGTGTGCACTTTGTAGAGATAAGT	10.7
ATCATATTTTTATGTGTGCACTTTTTTTTTTTTTTT [GTGCAC_site9555]	10.8
TTTTATAATCATAATAGTACTTTTTCTTTTTCACAT [XGTACX_site5017]	6.7
TTTAAAAAATGTTATATTATATAATTAAAAAAAAAA [CACACA_negctrl_site1509]	6.63
TGCCCTTTGGTTATAACACACATGCACCCGTAAATA [CACACA_site3842]	11.9
ATATTTTTATATGAGGTGCATATAATGACAATTAAG	10.6
GAAAGAAGCATAAATGTACACACATATTTATATATT [CACACA_site8368]	7.04
AATATAAAAAGGCACACACACAAAAAAAAAAAAAAA [CACACA_site896]	7.13
GAATTTATGAACTGTGCATGTAAAAAAAACAACAAA [TGCATGCA_site449]	8.15
ATTTGTTCATTTGGTTGTACATAATTTATTTTTATA [XGTACX_site785]	7.26
AAAGAACAAATAAAACATAAAATAATATATATAGAT [CACACA_negctrl_site1764]	7.02
AGATATTTATTGAGTGCATGTTATAAAGGGAAAAAA [TGCATGCA_site88]	10.3
TATGTTTTATATAAGATGCACTTTTGTTATGCTTCA	8.55
ATATTACACATATATGCACACATTGTAGTTATTTAT [CACACA_site8843]	9.43
TAAATTGAGTATATTACACACATATAAATATATTAT [CACACA_site4027]	6.88
ATTAAGACACATTGCACACGTGCACCCATAGAAAAA [CACACA_site408]	12.2
AAATATAAACTCAGCACACAAACATATATATGTCAT [CACACA_site4004]	6.91
ATATTTATAAATTGCACACAAATAATAACATTATAT [CACACA_site5322]	7.13
TGTTTTATTTATTAAGCACACGCGATTTAAAAAATA [CACACA_site981]	6.79
TTAAAAAAGTAATTAACACACAATAATGTAATGCAT [CACACA_site4176]	6.72
TGTTATTAAAATATAGTGCATAATTAACCATTATAA [GTGCAC_site9594]	8.63

Sequence	gcPBM binding intensity (ln)
TTTAATATTATTATTTTACACACTTTTTTCCTTTTA [CACACA_site8780]	6.64
ATGAATATAATGAAGTGTACATAAAAATAATAAATA [XGTACX_site2481]	7.11
AAAAAAAAAAAAAACACACACATGCACCTCATATTA [CACACA_site556]	11.4
TGTGCATAAATTTATGCACACATAAAAAAAAAAAAA [CACACA_site8954]	9.95
ATATAATAAATGTAGGTGCATAAAAATATTTTGTTA [GTGCAC_site9780]	10
TATATAATCGAGTGCACACACAAAAAAAAAGTGAAC [CACACA_site1483]	10.8
CAGTTGTTAATTTGTGTGCACCAAATATTATACATA	11.2
TATATATATATAAGTGCACACTGAACCAAGAAAATT [CACACA_site5637]	9.97
TATAAATATACAAACACACATACAAACATATATATA [CACACA_site1120]	7.27
AGAAATGAAATATACACACATACATATATACATATA [CACACA_site4033]	7.21
TTTTTGTAAAATAAACGTACAAAACAATTGTTCATT [XGTACX_site6537]	6.94
ATTAAAAAATCCATAGTGCACTACGATAGGTTCCGA [GTGCAC_site9463]	10.5
TATATATTATAAAATTGTACATATATTAAATTTTTT [XGTACX_site5852]	6.93
GGCGTATGTGTATATACACACCCACGTATATAAATA [CACACA_site7489]	7.08
TATGGGTTTATATAGGTGCAATATATGTATATATAA	10.2
AAAAAAAAATATATATATATATATATATAATAAAAA [CACACA_negctrl_site639]	7.48
TATAATAATATTATAGTGCATATTATTTATATATAA [GTGCAC_site9820]	8.67
TTTTTAAAATATTTAACACACAATTATAATGCATAA [CACACA_site3932]	7.23
AATGTACACGCACCCACACACAAACAAATATAAATA [CACACA_site7319]	10.3
TACTATAACCCACATACACACAAAAAAAAAAAAAAA [CACACA_site4454]	7.11
TTATTTAAAAAATTTTTAAATATACAAAAAAAAAAA [TGCATGCA_negctrl_site464]	6.88
ATACACACAGCCTAAACATGCATATAGAAAAAAGAA [TGCATGCA_site1028]	7.4
TAATATAAAGGAAAAGAAAAGAAAAGAATATACAAT [CACACA_negctrl_site1369]	6.69
ATAAAAAACTCAGAGCGTACATAATTTTTTCTATTT [XGTACX_site2803]	7.24
AAAATAAAAAGAAAAAGAAAAAAGGGGGGGTAGGGG [CACACA_negctrl_site1048]	7.86

Sequence	gcPBM binding intensity (ln)
TATATGTATGTTTGTGTGCACACATAAATATTATAT	8.48
AAAATAAAAAATTAATGTACTTAGAATTGTCACTAA [XGTACX_site1346]	6.79
TGTAGTCTGGAGAAACGTACATAGTATCTGGTAGCT [XGTACX_site2538]	6.84
TAAATAGGAAAACCTATACACACTTTAAAAAAAATA [CACACA_site1621]	6.75
GGATAAGAGGCATATACACACAATTTAAAAAAATAA [CACACA_site4657]	7.15
AGTCATATAAATAGTAGTACTGTGTGTGAAGAAAAA [XGTACX_site5056]	7.42
ATATGCACTCATTGTGCACACGCATATTACGAAAAG [CACACA_site2637]	11
CAATATATTATATGGGTGCAAACCACATATAAATAA	10.9
AAAATTAAAAATAACACACACATATTTATATTTATA [CACACA_site7329]	6.87
AATGACTACATAATAGTGCAATATTAAAGAAAATTA	8.55
TTTTATTATATGGAGGTGCATATATAATAATATAAT [GTGCAC_site9477]	11
CAGGTGCACTATATTACACACGCTTCTTTTTTTTTA [CACACA_site2069]	12.4
AAAAAAAAAAAAAACACACACATGCACATCATATTA [CACACA_site4467]	7.43
TGTATATAATCGAGTGCACACACAAAAAAAAAGTGA [CACACA_site8417]	10.4
TTTTAAAATTATTAGGTGCATATTTATTCTATATTT	10
TTTTTTACTTTTGAGACATTTCATATTTTTATTCAC [GTGCAC_negctrl_site730]	6.91
CTTATTTTGTTATAAGTGCATTTTTTAAAATTTCTT	9.64
ATATATATGTATATGTGTACTTATATTTGTCATTTT [XGTACX_site1317]	7.11
AAGATAATTACGCACACACACACACGCCCACAACTA [CACACA_site7255]	7.34
TTCTTAAAAGGAAAGGTGCAACTTTATCATTTTCTT	10.9
GACATATAAATATACACACATACGTAAGTATATTAA [CACACA_site1790]	6.91
AATATATTGCACCATTGGACCTGAATAATTCTTCCA [CACACA_negctrl_site1071]	10.6
CTTTGGTTATAACACACATGCACACGTAAATAAATA [TGCATGCA_site976]	7.63
AATTTATATAATTTTGTGCACAATATTCATGTATAT	8.93
TTTGTATAGTTGTAGGTGCATATCATTTTTAAATGT [GTGCAC_site9708]	10.4

Sequence	gcPBM binding intensity (ln)
AAAAAAAAATTATTCACACATATATATATATATATA [CACACA_site5579]	9.38
TGTATTAAAAATTTGGTGCAACTTTTACATAATAAT	10.5
ATAAAACGTACAATGGTGCATATAAATAATATATAT [GTGCAC_site9960]	10.8
TGTATGTATAATTGAGTGCACAGAAAAAAAAAAGAA	10.5
ATATATATGTATATAACATGCAACATTTAATAATAA [TGCATGCA_site1018]	7.18
CTCAAATGTTATTGTAGTACCTAAAAAATATATTCT [XGTACX_site1970]	6.97
ATTCTTTTTTTTTGGAAATGTATTTTTATGTTTTGT [TGCATGCA_negctrl_site426]	6.73
CATTTTTTGCTTTCAACACACATACAATATAAATAA [CACACA_site7858]	7.27
ATTCACAAATATATGGTGCATAATATATATATATAT [GTGCAC_site9674]	10.6
TATATATATACTTAATGTACATATATATATATATAT [XGTACX_site3102]	9.75
TATATTATAGGTTGTGTACACATATTATATAGTACT [CACACA_site4583]	7.16
TCTTAAAATATATAGGTGCAAAAAAAAAAAAAAAAA	10.6
TAAATATATATATAAGTGCATTATATATATATATAA	8.97
AATGTAGAAATGGGTGCACACACATATATAATATAT [CACACA_site8799]	11.7
ATAAAATTATTATATACATGCAAAATTAATATATTG [TGCATGCA_site507]	6.84
ATATATATATATATAGTGCACATTTATATAATTATT	10.6
TATATATTTCGGTGTGCACACTTTTTATTTTTATCC [CACACA_site1726]	8.4
ATCATATGTATGCATACACACAAAAAGTTATTTATA [CACACA_site6325]	7.06
AAAAAACGCACTCGTACACACATATTTTCTTTCTAA [CACACA_site3089]	8.76
TTTTCAATATATTAATGTACGAATACGCAAATAAGA [XGTACX_site1613]	7.23
TTTTATATTTTAAGAGTGCATTTTATATCTTTTTCT	8.74
ATAATAAATACACTAGTGCAAAATAATATATGTACT [GTGCAC_site9707]	8.13
TATAATAATATAATGGTGCATGTATATAACCATATA	10.7
ATTTCTTTTGTTATAGTGCATAATATTTATGTACGT	8.59
AAACAGAATACATATACACACATACAAAAAAGTGCA [CACACA_site8235]	7.52
